Assays:
Conditions in all cases: Compound Concentration (nM):1000
CDKL3 = tested on: CDKL3
CDKL5 = tested on: CDKL5
CHEK1 = tested on: CHEK1
CHEK2 = tested on: CHEK2
CIT = tested on: CIT
CLK1 = tested on: CLK1
CLK2 = tested on: CLK2
CLK3 = tested on: CLK3
CLK4 = tested on: CLK4
CSF1R-autoinhibited = tested on: CSF1R-autoinhibited
CSF1R = tested on: CSF1R
CSK = tested on: CSK
CSNK1A1L = tested on: CSNK1A1L
CSNK1A1 = tested on: CSNK1A1
CSNK1D = tested on: CSNK1D
CSNK1E = tested on: CSNK1E
CSNK1G1 = tested on: CSNK1G1
CSNK1G2 = tested on: CSNK1G2
CSNK1G3 = tested on: CSNK1G3
CSNK2A1 = tested on: CSNK2A1
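Note: KINOMEscan scanMAX binding as percent activity remaining versus control; lower means stronger binding.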

Row | SMILES | Percent Control (CDKL3) [%] | Percent Control (CDKL5) [%] | Percent Control (CHEK1) [%] | Percent Control (CHEK2) [%] | Percent Control (CIT) [%] | Percent Control (CLK1) [%] | Percent Control (CLK2) [%] | Percent Control (CLK3) [%] | Percent Control (CLK4) [%] | Percent Control (CSF1R-autoinhibited) [%] | Percent Control (CSF1R) [%] | Percent Control (CSK) [%] | Percent Control (CSNK1A1L) [%] | Percent Control (CSNK1A1) [%] | Percent Control (CSNK1D) [%] | Percent Control (CSNK1E) [%] | Percent Control (CSNK1G1) [%] | Percent Control (CSNK1G2) [%] | Percent Control (CSNK1G3) [%] | Percent Control (CSNK2A1) [%]
1 | COc1ccc2[nH]c3c4[nH]c5ccc(OC)cc5c4c4c(c3c2c1)C(=O)NC4=O [GW296115X] | 91 | 94 | 12 | 1.7 | 35 | 80 | 56 | 79 | 57 | 59 | 58 | 95 | 91 | 62 | 94 | 52 | 74 | 86 | 100 | 61
2 | CC(C)COC(=O)c1ccc2c(c1)/C(=C/Nc1ccc(S(N)(=O)=O)cc1)C(=O)N2 [GW416981X] | 64 | 5.1 | 100 | 42 | 86 | 18 | 2.3 | 98 | 41 | 95 | 100 | 100 | 50 | 99 | 100 | 100 | 96 | 94 | 100 | 9
3 | CCc1ccc(Oc2nccc(-c3c(-c4ccc(F)cc4)ncn3C3CCNCC3)n2)cc1 [SB-242719] | 100 | 84 | 90 | 84 | 1.2 | 100 | 70 | 100 | 100 | 77 | 100 | 80 | 66 | 5.1 | 1.7 | 0.4 | 83 | 40 | 53 | 77
4 | NS(=O)(=O)c1ccc(N/N=C2\C(=O)Nc3ccc(C(=O)NCc4ccncc4)cc32)cc1 [GW300657X] | 84 | 6.5 | 100 | 67 | 87 | 67 | 17 | 92 | 75 | 83 | 99 | 87 | 60 | 83 | 92 | 98 | 87 | 100 | 67 | 53
5 | Cl.c1ccc(Cc2nc3ccc(Nc4ncnc5ccccc45)cc3[nH]2)cc1 [GR269666A] | 100 | 59 | 100 | 94 | 100 | 91 | 93 | 100 | 100 | 100 | 100 | 22 | 100 | 100 | 100 | 93 | 100 | 100 | 100 | 82
6 | COc1cc(C=NNc2ncnc3c2cnn3-c2ccccc2)ccc1O [GW513184X] | 100 | 100 | 100 | 97 | 96 | 48 | 83 | 82 | 60 | 100 | 100 | 100 | 100 | 77 | 86 | 51 | 100 | 57 | 93 | 28
7 | COc1cccc(-c2c[nH]c3c(N/N=C/c4ccncc4)ncnc23)c1 [GW814408X] | 8 | 4.2 | 100 | 86 | 54 | 30 | 44 | 80 | 30 | 74 | 46 | 66 | 100 | 88 | 92 | 83 | 100 | 90 | 100 | 14
8 | COc1cc2ncnc(Nc3ccc4c(cnn4Cc4ccccc4)c3)c2cc1OC.Cl [GW282449A] | 100 | 55 | 100 | 0 | 100 | 100 | 100 | 100 | 100 | 100 | 100 | 5.1 | 100 | 100 | 100 | 97 | 100 | 100 | 100 | 82
9 | O=C(Nc1n[nH]c2nc(-c3ccc(O)cc3)c(Br)cc12)C1CC1 [SB-725317] | 100 | 37 | 100 | 100 | 51 | 100 | 95 | 100 | 100 | 96 | 100 | 100 | 100 | 100 | 100 | 85 | 100 | 100 | 100 | 87
10 | CC1=C(C(=O)Nc2ccc3[nH]ncc3c2)C(c2ccc(Cl)c(Cl)c2)CC(=O)N1 (centres unmarked) [GSK299115A] | 95 | 97 | 95 | 100 | 100 | 75 | 67 | 78 | 52 | 74 | 97 | 91 | 66 | 84 | 100 | 100 | 100 | 88 | 96 | 91
11 | NS(=O)(=O)c1ccc(N/N=C2\C(=O)Nc3ccc(-c4cnco4)cc32)cc1 [GW276655] | 37 | 16 | 100 | 93 | 79 | 36 | 24 | 100 | 37 | 88 | 100 | 92 | 78 | 76 | 60 | 96 | 100 | 72 | 91 | 50
12 | NS(=O)(=O)c1ccc(Nc2ncc(-c3ccccc3)o2)cc1 [GW572399X] | 100 | 100 | 100 | 100 | 100 | 100 | 100 | 100 | 100 | 58 | 100 | 100 | 100 | 100 | 100 | 83 | 100 | 100 | 100 | 76
13 | Cl.O=C(Nc1ccc(Oc2ccc3[nH]c(NC(=O)c4ccco4)nc3c2)cc1)Nc1cc(C(F)(F)F)ccc1F [GW683134A] | 100 | 100 | 88 | 97 | 0.4 | 47 | 89 | 100 | 44 | 79 | 1.5 | 85 | 90 | 100 | 98 | 93 | 100 | 100 | 100 | 88
14 | COc1cccc(-n2ncc3c(N/N=C/c4ccncc4)ncnc32)c1 [GW784752X] | 46 | 5.1 | 100 | 87 | 86 | 42 | 61 | 100 | 45 | 96 | 100 | 78 | 91 | 94 | 92 | 100 | 100 | 100 | 100 | 20
15 | COc1cc(/C=N/Nc2ncnc3[nH]ncc23)ccc1O [GW578748X] | 97 | 100 | 7 | 51 | 83 | 19 | 29 | 85 | 50 | 56 | 93 | 67 | 94 | 61 | 57 | 60 | 67 | 42 | 79 | 8.7
16 | COc1ccc2c(-c3ccnc(Nc4cccc(OC(F)(F)F)c4)n3)cnn2n1 [GW810372X] | 0 | 14 | 100 | 100 | 97 | 1.3 | 2.8 | 32 | 2.4 | 86 | 100 | 100 | 100 | 92 | 100 | 100 | 98 | 100 | 100 | 67
17 | COc1cc(N2CCN(C(C)C)CC2)ccc1Nc1nc(Nc2ccc(F)cc2C(=O)NC[C@@H](O)CO)c2cc[nH]c2n1 [GSK1392956A] | 100 | 43 | 94 | 0.2 | 80 | 1.6 | 2.6 | 77 | 7.5 | 100 | 100 | 86 | 68 | 35 | 31 | 46 | 52 | 32 | 29 | 51
18 | CCS(=O)(=O)c1ccc(OC)c(Nc2ncc(-c3cccc(F)c3)o2)c1 [GW621970X] | 100 | 60 | 100 | 100 | 100 | 19 | 12 | 75 | 23 | 6.2 | 48 | 98 | 100 | 100 | 100 | 100 | 100 | 100 | 100 | 6.2
19 | CCn1c(-c2nonc2N)nc2c(C#CC(C)(C)O)nc(OCCNC)cc21.Cl [GSK949675] | 100 | 100 | 100 | 86 | 44 | 100 | 87 | 100 | 90 | 100 | 100 | 100 | 100 | 94 | 100 | 100 | 100 | 92 | 100 | 100
20 | COc1cc2ncn(-c3cc(O[C@H](C)c4ccccc4Cl)c(C(N)=O)s3)c2cc1OC [GSK237701A] | 76 | 100 | 100 | 100 | 100 | 81 | 90 | 77 | 68 | 70 | 63 | 88 | 60 | 88 | 100 | 100 | 85 | 89 | 100 | 83
21 | CC1=C(C(=O)Nc2ccc3[nH]ncc3c2)C(c2ccc3ccccc3c2)CC(=O)N1 (centres unmarked) [GSK270822A] | 72 | 100 | 92 | 100 | 99 | 95 | 80 | 91 | 70 | 54 | 82 | 95 | 64 | 91 | 100 | 100 | 92 | 89 | 100 | 80
22 | Nc1ncnc2occ(-c3ccc(NC(=O)Nc4cc(C(F)(F)F)ccc4F)cc3)c12 [GW770249X] | 13 | 100 | 100 | 96 | 44 | 41 | 100 | 100 | 57 | 25 | 0.2 | 74 | 92 | 100 | 82 | 76 | 98 | 92 | 99 | 100
